The list is not random: actives were taken first. Their share in the collection is about 2.4%.
CHO-K1 Ca antag: M1 antagonist counterscreen hit in parental CHO-K1 cells; ATP-induced calcium, Fluo-8 fluorescence; inhibition, % at 3 µM; 360,000 compounds, 0.6% hits;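 active = inhibition above a per-plate cutoff, the plate's mean sample inhibition plus 3 SD, cut at about 24% in these data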;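 note: 0% = DMSO plus EC80 ATP and 100% = DMSO alone without ATP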
M1 PAM parental: counter-screen for M1 PAMs: effect in parental CHO-K1 cells; activation, % at 3 µM; 360,000 compounds, 0.02% hits; ATP EC20, Fluo-8 calcium fluorescence; 0% at ATP EC20, 100% at ATP max;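 active = activation above the run cutoff, the mean activation of all test compounds plus 3 SD, cut at about 40% in these data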;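 note: peak over basal fluorescence ratio in a 140 s read after ATP addition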
M1 ag parental: counter-screen for M1 agonists: effect in parental CHO-K1 cells. activation, % at 3 µM. Fluo-8 calcium fluorescence; scaled to maximal ATP response, vehicle zero. AID 602248. 360,000 compounds, 0.48% hits; in the data active = activation above about 15%;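 note: untransfected CHO-K1 host cells lacking M1 receptor as counterscreen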
CHRM1 agonist: agonists of human M1 muscarinic receptor; P11229; activation, % at 3 µM; 360,000 compounds, 0.33% hits; CHO-K1 hM1, Fluo-8 calcium fluorescence, agonist mode; 0% DMSO, 100% acetylcholine EC100;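 active = activation above the run's mean compound activation plus 3 SD, cut at about 16% in these data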;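 note: peak over basal fluorescence ratio within a 140 s kinetic read after compound addition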
Target sequence (P11229 whole entry, looked up): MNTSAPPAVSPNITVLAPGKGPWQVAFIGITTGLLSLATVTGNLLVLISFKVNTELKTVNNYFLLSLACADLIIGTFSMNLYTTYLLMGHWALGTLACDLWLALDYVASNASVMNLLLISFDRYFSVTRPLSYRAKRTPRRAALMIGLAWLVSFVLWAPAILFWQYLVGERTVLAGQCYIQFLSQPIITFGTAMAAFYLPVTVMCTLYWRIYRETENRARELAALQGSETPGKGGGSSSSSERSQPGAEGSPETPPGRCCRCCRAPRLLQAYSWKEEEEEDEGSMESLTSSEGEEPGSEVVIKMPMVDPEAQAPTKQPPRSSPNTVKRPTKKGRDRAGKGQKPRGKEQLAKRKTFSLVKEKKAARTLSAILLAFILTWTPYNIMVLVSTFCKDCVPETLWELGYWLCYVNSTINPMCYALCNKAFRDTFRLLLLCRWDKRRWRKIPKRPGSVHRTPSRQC
M1 antag: blocks human M1 muscarinic receptor; 360,000 compounds, 1.3% hits; AID 588852; P11229; CHO-K1 hM1, Fluo-8 calcium fluorescence, ACh EC80 antagonist; inhibition, % at 3 µM;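 active = percent inhibition above its own plate's cutoff, namely the mean of that plate's compound wells plus 3 SD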;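 note: peak over basal fluorescence ratio during 140 s after agonist addition; 0% = ACh EC80 plus DMSO and 100% = DMSO alone without agonist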
M1 PAM: positive allosteric modulators of human M1 muscarinic receptor | 360,000 compounds, 0.088% hits | P11229 | CHO-K1 hM1, Fluo-8 calcium fluorescence, ACh EC20; 0% = ACh EC20, 100% = maximal ACh | activation, % at 3 µM | AID 588819; in the data active = activation above about 19%, passing the limit was not always enough
Numbers without * were called inactive; . = no result shown.

SMILES	CHO-K1 Ca antag	M1 PAM parental	M1 ag parental	CHRM1 agonist	M1 antag	M1 PAM
Cc1cc(C(=O)N2CCC2(C)C(=O)NCc2cccc3ccccc23)nn1C (stereo not given)	8	-11	1	-1	12	-6
CN(C)c1cccc(F)c1C(=O)NC(=O)Nc1ccc(Cl)cc1	-5	5	1	-7	4	-10
CC1CN(S(=O)(=O)c2cccc(C(=O)Nc3ccc(S(=O)(=O)Nc4ncccn4)cc3)c2)CC(C)O1 (stereo not given)	-14	20	1	-3	-3	7
COc1ccc(C(c2nnnn2-c2ccc(OC)cc2)N2CCN(C/C=C/c3ccccc3)CC2)cc1 (stereo not given)	-9	4	0	-6	74*	-26
O=C(c1ccc(Cl)cc1)C(CN1CCCC1)c1ccccc1 (stereo not given)	4	-3	0	-9	38*	-25
CCN(CC)c1cc2c(c3c1ccn3C)C1CCC2C1 (stereo not given)	25*	0	0	-9	23	-11
COc1ccc(CNC(=O)C(c2ccco2)N(C(=O)CNS(=O)(=O)c2ccccc2)c2ccccc2C)cc1 (stereo not given)	11	14	54*	-7	7	-5
CC(=NNc1nc2ccccc2o1)c1cc2ccccc2cn1	17	-5	2	-2	3	4
Cc1cc(OCC(=O)Nc2ccc3oc(-c4ccncc4)nc3c2)ccc1Cl	-5	13	0	-1	-6	8
CCCCNC(=O)c1ccc2nc(CC)c(N(CCC(C)C)CCN(C)C)n2c1	1	8	1	22*	-12	1
Cc1ccc(Cl)c2c1=NC(=O)C=2c1[nH]c(=S)[nH]c1O	5	12	17*	1	8	0
CCCCCCN1CCN(C2CN(Cc3ccccc3)S(=O)(=O)C2)CC1 (stereo not given)	15	-6	1	-4	12	-6
CC1(C)CC(=O)C=C(c2ccc(-c3cnn(Cc4ccccc4)c3)cc2)C1=O	7	-5	2	1	5	-6
CN1CCC(n2[nH]c(-c3ccccc3)c(Cc3ccccc3)c2=O)CC1	-12	9	2	-8	100*	-30
COc1ccc(OCC(=O)Nc2cc3c(cc2C(=O)O)OCCCO3)cc1	-14	7	0	-2	-17	13
CC1(C(=O)OCC(=O)NC(=O)NCc2ccccc2)CC1(Cl)Cl (stereo not given)	-10	19	15*	-6	-4	8
O=S(=O)(c1ccc(Cl)cc1)c1snnc1-c1ccccc1	-6	22	1	-6	37*	-22
COc1cc(NC(=S)N2CCN(C/C=C/c3ccccc3)CC2)cc(OC)c1	-12	18	2	-9	-7	9
O=C1NC(=S)SC1=Cc1ccccc1Cl	-18	0	8	0	0	-2
CC1=CC(C)(C)N(C(=O)CCl)c2cc(C)ccc21	-16	12	0	-6	-4	5
CC[C@@H]1CC2=C(C(=O)OC(C)(C)O2)[C@H](c2ccc(F)cc2)O1	-23	14	0	-5	-14	2
O=C(Oc1ccccc1N1CCOCC1)c1ccccc1	-3	17	1	-3	-11	5
CC(=O)c1sc(N/N=C\c2ccc(Br)cc2)nc1C	-11	18	1	-10	-8	0
COc1cc(/C=C2\S/C(=N/S(=O)(=O)c3ccccc3)NC2=O)c([N+](=O)[O-])cc1OC	27*	-7	2	3	-7	11
COc1ccc(-n2c(-c3ccccc3)nc(=S)c3c2CCCC3)cc1	-5	17	4	-1	-28	6

Screening data deposited in PubChem by The Scripps Research Institute Molecular Screening Center.
